This excerpt belongs to a sample that is enriched for hits.
Methyltransferases – Primary Screen for Target Class Profiling of Small Molecule Inhibitors of Methyltransferases. purified enzyme, MTase-Glo SAH luminescence; hits give low values. calls only at 40 µM. 3.9% of 25,000 active. AID 1745853, 2022; call rule not given here
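Each enzyme was reacted with SAM and its substrate, with compounds tested once at 40 uM; SAH formed was read by MTase-Glo luminescence.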
The depositor's hits bear a star; i = inactive; + = active, no number; ! = not confirmed by another sample. % is set by controls: 0 for no effect and ±100 for the full control effect.

SMILES	Methyltransferases
c1ccc(-c2nnc([C@H]3CCN(C4CCC4)C3)o2)cc1	i
O=C(O)Cc1ccc2oc(-c3ccc(NC(=O)/C=C/c4ccc(Br)cc4)c(F)c3)nc2c1	i
C[S+](CC[C@H](N)C(=O)[O-])C[C@H]1O[C@@H](n2cnc3c(N)ncnc32)[C@H](O)[C@@H]1O (some centres not stated)	i
C=C1C(=O)OC2CC(C)C(CCC(C)O)=CCC12 (configuration not stated)	+
CCCn1c(=O)c2ccc(C(=O)NCC(C)C)cc2n2c(=O)n(CC(=O)Nc3ccc(CC)cc3)nc12	i
CC1=CCC[C@@H]2[C@](CCc3ccoc3)(C(=O)O)[C@H](C)CC[C@@]12C	i
CC(O)(CC(=O)O)CC(=O)OCc1ccc(O[C@@H]2O[C@H](CO)[C@@H](O)[C@H](O)[C@H]2O)cc1 (some centres not stated)	+
Cn1c(=O)c(-c2c(Cl)cccc2Cl)cc2cnc(Nc3ccc(N4CCOCC4)cc3)nc21	i
Cc1ccc(C)c(CN2CC(=O)N(Cc3cccc(F)c3)c3ccccc3S2(=O)=O)c1	i
CC(C)N1CCN(C(=O)C23CCCC=C2N(c2ccccc2)C(=O)CC3)CC1 (configuration not stated)	i
COC(=O)c1c(CC=C(C)C)c(OC2OC(CO)C(O)C(O)C2O)c2ccccc2c1OC1OC(CO)C(O)C(O)C1O (configuration not stated)	i
CCCn1c(=O)c2cc(F)ccc2n2c(SCc3cccc(OC)c3)nnc12	i
COc1ccc(OC)c2c1cc1n2CC(C)(C(=O)NC2CCC(C)CC2)N(Cc2cccnc2)C1=O (configuration not stated)	i
CC1(C(=O)NC2CCCCC2)Cn2c(ccc2-c2ccco2)C(=O)N1CCCc1ccccc1 (configuration not stated)	i
N[C@H]1CN(C(=O)c2cccc(-n3cnnc3)c2)C[C@@H]1c1ccccc1	i
Cc1cccc(-c2n[nH]n3c2nc(=O)c2ccc(C(=O)NCc4ccc(F)cc4)cc23)c1	i
COCCNC(=O)C[C@@H]1C[C@H]2O[C@H](CNCc3cccnc3OC)[C@@H](O)[C@H]2O1	i
CN(CC(=O)N1CCC(Cc2ccccc2)CC1)S(=O)(=O)c1ccc2c(c1)CCC(=O)N2	i
C/C=C(/C)C(=O)OC1C(OC(C)=O)C23C(O)OC4(CCC5C6(C)CCC(OC7OC(C(=O)O)C(O)C(OC8OC(CO)C(O)C(O)C8OC8OC(C)C(O)C(O)C8OC8OCC(O)C(O)C8O)C7OC7OC(CO)C(O)C(O)C7O)C(C)(C)C6CCC5(C)C4(C)CC2OC(C)=O)C3CC1(C)C (configuration not stated)	i
CC(C)c1ccc(S(=O)(=O)c2nnn3c2nc(N)c2ccccc23)cc1	i
C=C1C(=O)O[C@@H]2[C@H]3O[C@]3(C)CCC=C(C)CC[C@@H]12	i
COc1cccc(NC(=O)c2cc3n(n2)CC(C)(C(=O)NC2CCCCCC2)N(C)C3=O)c1 (configuration not stated)	i
CCc1ccccc1N1C(=O)c2c(C(=O)OC)ncn2CC1(C)C(=O)NC1CCCC1 (configuration not stated)	i
CCN1C(=O)c2cc3ccccc3n2CC1(C)C(=O)NCC(=O)NCc1ccc(F)cc1 (configuration not stated)	i
O=C(c1ccc2c(=O)nc3c(-c4ccccc4F)n[nH]n3c2c1)N1CCN(C2CCCCC2)CC1	i
SMILES	Methyltransferases
CN1C[C@H](O)C[C@H]1c1nnc2n1CCN(C(=O)c1cccnc1)CC2	i
COCCOC(=O)C1=C(C)NC(C)=C(C(=O)OC(C)C)C1c1cccc([N+](=O)[O-])c1 (configuration not stated)	i
CC(C)Cn1c(=O)c2ccc(C(=O)NC(C)C)cc2n2c(=O)n(Cc3ccc(F)cc3Cl)nc12	i
C=C1C(=O)O[C@@H]2/C=C(\CO)CC/C=C(/C=O)C[C@@H](O)[C@@H]12	+
CC1=CC(=O)CC(C)(C)C1CCC(C)OC1OC(COC(=O)c2cc(O)c(O)c(O)c2)C(O)C(O)C1O (configuration not stated)	+
O=c1ccc(NS(=O)(=O)c2ccccc2)c2n1C[C@H]1C[C@@H]2CN(S(=O)(=O)c2ccccc2)C1	i
COC1C(=O)N(c2cccc(F)c2)C12CCN(S(=O)(=O)c1cccs1)CC2 (configuration not stated)	i
CCOC(=O)c1cc2n(n1)CC(C)(C(=O)NCCCOC)N(c1cc(C)ccc1C)C2=O (configuration not stated)	i
COC(=O)CCSC/C=C(\C)CCn1cc(CCc2ccc(-c3ccccc3)cc2)nn1	+!
CC(C)(O)CCc1cccc(C(=O)NCCCc2ccccn2)c1	i
Cc1cccc(CSc2nnc3n(CCCOC(C)C)c(=O)c4ccccc4n23)c1	i
NC[C@@](O)(c1ccc(Cl)cc1)c1ccc(-c2cn[nH]c2)cc1	+
O=C(CCCc1nnc2n3nc(-c4ccccc4)nc3c3ccccc3n12)N1CCN(Cc2ccccc2)CC1	i
CCC(C)NC(=O)c1ccc2c(=O)n(CC(C)C)c3nn(CC(=O)c4cc(C)ccc4C)c(=O)n3c2c1 (configuration not stated)	i
COc1cccc(Cn2nc3n(CC(C)C)c(=O)c4ccc(C(=O)NC5CCCC5)cc4n3c2=O)c1	i
CCCNC(=O)N[C@@H]1CCC[C@@H](C(=O)N(CC)CC)CC(=O)N(C)C1	i
Cc1cc(NC2CCCCC2)nc(-n2nc(C)cc2C)n1	i
CC1(C(=O)NCc2ccccc2)Cn2c(ccc2-c2ccco2)C(=O)N1Cc1ccccc1Cl (configuration not stated)	i
CCN1C(=O)c2c(C(=O)NCc3ccc(F)cc3)ncn2CC1(C)C(=O)NC1CCCC1 (configuration not stated)	i
COc1ccccc1CNC(=O)C1(C)Cn2nc(-c3ccccc3)cc2C(=O)N1CCC1=CCCCC1 (configuration not stated)	i
CCCCN1C(=O)CSc2c(c3ccccc3n2C)C1C(=O)NCCC(C)C (configuration not stated)	i
Cc1ccc(Cn2c(=O)c3ccccc3n3c(CCC(=O)NCCCN4CCOCC4)nnc23)cc1	i
CCCC1c2cccn2CCN1C(=O)Nc1ccccc1C(F)(F)F (configuration not stated)	+
C#Cc1cccc(Nc2nc3cc(C(=O)O)ccc3c3cncnc23)c1	i
COCCOc1ccnc(-c2noc([C@@H]3CCCN3Cc3ccncc3)n2)c1	i
SMILES	Methyltransferases
COc1cc(Br)c(Nc2nc(-c3c(C)nc4ncccn34)cs2)c(Br)c1	i
CCCn1c(=O)c2ccc(C(=O)NCC(C)C)cc2n2c(=O)n(Cc3cc(C)ccc3C)nc12	i
COc1ccccc1OCCN1CC(COc2cccc3[nH]c4ccccc4c23)OCC1=O (configuration not stated)	i
CCN(CC)CCN(Cc1ccc(-c2ccc(C(F)(F)F)cc2)cc1)C(=O)Cn1c(SCc2ccc(F)cc2)nc(=O)c2c1CCC2	+
CCCC[C@@]1(C2CCCC2)Cc2cc(OCC(=O)O)c(Cl)c(Cl)c2C1=O	+
CNS(=O)(=O)CCc1ccc2[nH]cc(C3CCN(C)CC3)c2c1	i
O=C1c2ccccc2-c2nc3nnnn3nc21 (tested in a mixture with another compound)	+
COc1ccc(-c2nnc3n(Cc4ccc(C)cc4)c(=O)c4ccccc4n23)cc1OC	i
